The panel holds about 79,000 compounds, 15% with a hit somewhere; the sample as a whole holds those more often. A number with no mark means an inactive call. Calls of active or inactive are those of the source. No stated cut-off is given here; in the data, active means growth inhibition above about 70%; inactive means the rest.
Tests used:
[1] = NCI Yeast Anticancer Drug Screen. Data for the rad50 strain (AID 155);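 further: 0% = growth of vehicle-only cultures of the same strain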; details: S. cerevisiae rad50 strain growth inhibition; at 50.0 µM; stronger effect = higher value
In short: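 Growth of the mutant yeast was measured after compound exposure and referenced to vehicle-treated cultures.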

[2] = NCI Yeast Anticancer Drug Screen. Data for the mec2-1 strain (AID 157); details: S. cerevisiae mec2-1 strain, at 50.0 µM, stronger effect = higher value
In short: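 Test agents were screened against the mec2-1 yeast strain, with defined DNA repair or cell cycle alteration. Growth was scored as inhibition against vehicle-only controls.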

[3] = NCI Yeast Anticancer Drug Screen. Data for the sgs1 mgt1 strain (AID 161);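 further: 0% = growth of cultures given vehicle only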; details: S. cerevisiae sgs1 mgt1 strain, at 50.0 µM, stronger effect = higher value
In short: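 Mutant yeast exposed to compound; growth scored against vehicle-only wells.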

[4] = NCI Yeast Anticancer Drug Screen. Data for the cln2 rad14 strain (AID 165);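 further: 0% = growth equal to vehicle treated cultures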; details: S. cerevisiae cln2 rad14 strain, at 50.0 µM, stronger effect = higher value
In short: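 Growth of compound-exposed yeast (cln2 rad14 genotype) measured and expressed as inhibition relative to vehicle.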

[5] = NCI Yeast Anticancer Drug Screen. Data for the bub3 strain (AID 167); details: S. cerevisiae bub3 mutant strain, at 50.0 µM, stronger effect = higher value
In short: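 Whole-cell yeast assay. The mutant strain was incubated with compounds, and growth inhibition was determined by comparison with vehicle-treated cells.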

[6] = NCI Yeast Anticancer Drug Screen. Data for the mlh1 rad18 strain (AID 175); details: S. cerevisiae mlh1 rad18 strain growth inhibition; at 50.0 µM; stronger effect = higher value
In short: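 In this whole-cell yeast screen, a strain with altered DNA damage repair is challenged with compound, and its growth is measured against matched vehicle-treated controls.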

Row | SMILES | growth inhibition [1] [%] | growth inhibition [2] [%] | growth inhibition [3] | growth inhibition [4] [%] | growth inhibition [5] [%] | growth inhibition [6]
1 | CCCNC(=S)NNC(N)=O | 2.5 | 7.35 | -9.05% | 6.15 | -11.2 | 12.2%
2 | CCOC(=O)NN1C(=O)C(=P(c2ccccc2)(c2ccccc2)c2ccccc2)C(C(=O)OC)=C1C | -4.05 | 4.45 | -6.75% | 11.8 | -6.65 | -4.85%
3 | c1ccc(C2=NOCC3(c4ccccc4)OC23)cc1 (stereo not given) | 7.85 | 11.8 | 20.7% | -14.8 | 14.2 | 11.3%
4 | CON(C)CCOC(=O)c1ccc([N+](=O)[O-])cc1 | -5.25 | 4.15 | -2.6% | -21.4 | 3.95 | 27.2%
5 | CS(=O)(=O)CCC(Nc1ccc([N+](=O)[O-])cc1[N+](=O)[O-])C(=O)O (stereo not given) | 4.7 | 6.1 | 22.1% | 4.25 | 5.6 | -11.7%
6 | CC(C)=CC(=O)OC(C)(C)C | 11.4 | 1.65 | 3.35% | 6.1 | 7.05 | 23.7%
7 | CC(=O)CSc1cc(C)c2ccccc2n1 | -6.6 | -7.35 | -11.1% | -10.8 | -13.1 | 1.05%
8 | N#Cc1ccc(Cl)cc1C#N | 13.4 | -4.65 | -2.2% | 7.65 | 14.1 | -14.3%
9 | Cc1ccc(C(=O)OCC2OC(Cl)CC2OC(=O)c2ccc(C)cc2)cc1 (stereo not given) | 22.6 | -13.7 | 26.8% | -36 | 2.85 | -8.3%
10 | CC(=O)Nc1cc(-c2ccccc2)ccc1O | 56.7 | 30.1 | 56.8% | 32.2 | 40.2 | 57.4%
11 | Nc1ccc(C(=O)N/N=C/c2ccc(Cl)cc2Cl)cc1 | 27 | -4.05 | 11.9% | 8 | 13.1 | -5.75%
12 | Cc1cc(C)n2ncnc2n1 | 16.9 | -22.6 | 7.9% | 4.15 | -5.15 | 5.35%
13 | NOCc1nnc(Nc2ccccc2)s1 | 7.25 | 3.8 | 5.8% | 19.3 | -4.4 | 5.55%
14 | ONc1cnc2ccccc2n1 | -34.9 | -30.4 | -3.5% | -49.2 | -4.8 | 0.4%
15 | CN(C)C(=O)Nc1cccc(OC(=O)NC2CCCCCCC2)c1 | 2.65 | 28.3 | 29.2% | 3.95 | 34.4 | 19.6%
16 | Cc1cccc(N=N/C(=N\NC(=O)c2cc(Cl)ccc2O)c2ccc(N(CCC#N)CCC#N)cc2C)c1 | 13.7 | -1 | 19.7% | 1.8 | 13.8 | -79.6%
17 | NC(CCCCNCc1ccccc1O)C(=O)O (stereo not given) | 10 | 14.2 | -1.7% | 7.45 | 20.7 | 25.9%
18 | CCOC(=O)c1ccccc1Nc1c(C(=O)OCC)cnc2cc3c(cc12)OCO3 | -13.8 | 3.95 | -9.85% | 2.85 | -0.25 | -7.8%

Row | SMILES | growth inhibition [1] [%] | growth inhibition [2] [%] | growth inhibition [3] | growth inhibition [4] [%] | growth inhibition [5] [%] | growth inhibition [6]
19 | CC(C)CCNc1ncnc2[nH]ncc12 | -16.5 | -31.7 | -26.2% | -35.1 | -13.8 | -18.4%
20 | NC(Cc1ccc(O)c(O)c1)P(=O)(O)O (stereo not given) | -72.8 | -38 | -35.7% | -5.75 | -0.1 | -27.8%
21 | COc1ccc2nccc(CO)c2c1 | 4.95 | -3.4 | -0.8% | -33.2 | 5.7 | 0.75%
22 | C[C@@]1(N2C(=O)OC(c3ccccc3)C2=O)C(=O)N2CCS[C@@]21c1ccccc1 (stereo not given in full) | 4.2 | 2.6 | 11.8% | 11.3 | 5.85 | 1.25%
23 | COC(=O)c1cc(C)ncc1C#N | 0.45 | 1.15 | -4.7% | 0.3 | 2.95 | 8%
24 | C=CCN(CC=C)c1nc(N)c2ccc(Cl)cc2n1 | -8 | -8 | -6.65% | -52.4 | -10.8 | -6.45%
25 | O=C(COc1ccccc1)OC1CCCCC1C1CCCCC1 (stereo not given) | 13.2 | 13 | 4.05% | 21.5 | 2.6 | 14.2%
26 | O=C(O)CC(C(=O)O)C1c2ccccc2-c2ccccc21 (stereo not given) | -0.1 | -27.2 | -40.4% | -17.2 | -49.2 | 3.6%
27 | O=S(/C=C/C=C/S(=O)(=O)c1ccccc1)c1ccccc1 (stereo not given) | 18.1 | 24.2 | 30.5% | 19.3 | 43.4 | 74% (active)
28 | OCCCOCc1ccccc1 | 39.8 | 27.4 | 30.9% | 30.3 | 17.5 | 12.2%
29 | CCOC(=O)c1c(Cl)c(CC)c(Cl)n2c1nc1ccccc12 | -12.7 | -7.45 | 14.8% | -9.6 | -2.8 | 4.05%
30 | Cc1cccc(-c2cc3cccnc3nc2NN=O)c1C | 64.8 | 68 | 75.7% (active) | 39.3 | 67.1 | 76.5% (active)
31 | CCOC(=O)NC(NC(=O)OCC)c1ccc(Cl)cc1Cl | -11.7 | -4.55 | -11.6% | 5.9 | 7.2 | 7.8%
32 | COc1cc(/C=C2/Cc3ccccc3C2=O)ccc1O | 47 | 24.1 | 20.4% | 22.9 | 26.7 | 26.6%
33 | COCC1C(COC)C2CCC1C2(Cc1ccccc1)Cc1ccccc1 (stereo not given) | 1.4 | 12.4 | 18.1% | -45.4 | 0 | -7.2%
34 | Cc1nc2ccccc2c(=O)n1NC(=S)Nc1ccccc1 | -40.9 | -57.1 | -41.5% | 7.85 | -32.4 | -59.5%
35 | Cn1c(=O)c2c(nc(CCC(N)=O)n2C)n(C)c1=O | -1.35 | -20.9 | 8.25% | -14.8 | 11.8 | 12.7%
